Cruzain noTriton: inhibitors of Trypanosoma cruzi cruzain without detergent; P25779; purified cruzain, Z-FR-AMC fluorescence, no detergent; Potency, µM, most hits filed as inhibitors; 2.3% of 200,000 active; further: nearly all actives have a fitted effect of over 40% in size
Target sequence (P25779 123-467 limits assumed): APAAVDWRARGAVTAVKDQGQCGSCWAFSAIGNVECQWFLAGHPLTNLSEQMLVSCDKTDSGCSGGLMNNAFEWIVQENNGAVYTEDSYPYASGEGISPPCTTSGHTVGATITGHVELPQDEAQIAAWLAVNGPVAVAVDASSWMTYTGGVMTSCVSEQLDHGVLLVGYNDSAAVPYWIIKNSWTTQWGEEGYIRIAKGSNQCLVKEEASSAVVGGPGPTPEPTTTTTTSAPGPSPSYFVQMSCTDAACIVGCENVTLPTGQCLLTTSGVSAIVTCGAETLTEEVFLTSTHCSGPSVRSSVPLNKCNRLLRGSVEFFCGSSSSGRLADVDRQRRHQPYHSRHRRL
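Purified cruzain at 1.5 nM, pre-incubated 15 min with compound at room temperature in 100 mM sodium acetate pH 5.5, 5 mM DTT, 0.00005% Triton X-100. Reaction started with 2 uM Z-FR-AMC; AMC fluorescence increase over 60 s gives rate.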
Cruzain inh Det: cruzain (T. cruzi) inhibition with detergent | P25779 | purified cruzain, Z-FR-AMC fluorescence, 0.01% Triton | Potency, µM, hits mostly inhibitors | 0.43% of 200,000 active | AID 1478; further: nearly all actives have a fitted effect of over 40% in size
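Detergent-containing arm of a paired screen for aggregation-based inhibition: 0.01% Triton X-100 present. Cruzain at 1.5 nM cleaved 2 uM Z-FR-AMC at pH 5.5 with 5 mM DTT; AMC fluorescence gain over 60 s measured activity.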
A number is an active result; - = inactive; ? = inconclusive. An excerpt weighted towards active compounds, which were near 2.6% of everything screened. The call rests on the fitted dose curve; in most records, active means well fitted curve in the direction sought with a large enough effect; inconclusive means small, poorly fitted or top-dose-only effect, or another doubt; inactive means no such curve, though single readings can be large; an effect the other way counts as inactive or inconclusive.

SMILES	Cruzain noTriton	Cruzain inh Det
CCOC(=O)COc1ccc(/C=C(\C#N)c2nc3ccc(C)cc3[nH]2)cc1OC	?	-
Cc1ccc(NC(=O)CSc2nc3ccc(Br)cc3[nH]2)c(C)c1	-	-
COc1ccc(OC)c(NC(=O)c2ccc3c(c2)c(C)c(C)n3Cc2ccc(F)cc2)c1	5.01µM	-
CCOC(=O)c1cccc(NC(=O)CC(c2cc(OC)c(OC)c(OC)c2)N2Cc3ccccc3C2=O)c1 (stereo not given)	?	-
CC(/C=C/C=C(C)/C=C/C(=O)O)=C\C=C\C=C(C)\C=C\C=C(C)\C=C\C(=O)O	?	-
Cc1cccc(CNC(=O)Cn2nc(C)n3c(cc4cc(F)ccc43)c2=O)c1	-	-
Cc1cc(NC(=O)c2cc(Cl)ccc2Cl)ccc1-c1cc2ccccc2oc1=O	-	-
Cc1cc2cc(CNC(=O)c3ccc4c(c3)OCO4)ccc2n1C	20µM	-
Cc1cc(/C=C2/NC(=O)N(Cc3ccccc3F)C2=O)c(C)n1-c1ccccn1	?	-
COc1ccc2c(c1)Cc1sc(NC(=O)c3cccc(Br)c3)nc1-2	?	-
O=C(Nc1nccs1)C1CCCN(S(=O)(=O)c2cccc3cccnc23)C1 (stereo not given)	-	-
Cc1ccc(CSc2ncc(Cl)c(C(=O)NCCc3ccc(S(N)(=O)=O)cc3)n2)cc1	-	-
COc1cccc(N2CCN(C(=O)c3ccc(CS(=O)c4cccc(Cl)c4)o3)CC2)c1 (stereo not given)	-	-
CSCC[C@H](NC(=O)c1cccc([N+](=O)[O-])c1C)c1nc2ccccc2[nH]1	-	14µM
CCOc1ccc(NC(=O)Cn2c(=O)c(CNc3ccccc3)cc3cc4c(cc32)OCCO4)cc1	-	-
CCOc1ccc2nc(NC3=NCN(Cc4ccco4)CN3)nc(C)c2c1	-	-
CCC(C)Sc1nc2c(cnn2-c2ccc(C)cc2)c(=O)[nH]1 (stereo not given)	20µM	-
Cn1c(=N)c(S(=O)(=O)c2ccc(F)cc2)cc2c(=O)n3ccccc3nc21	?	32µM
CN1CCc2nc3sc(C(=O)C45CC6CC(CC(C6)C4)C5)c(N)c3cc2C1	13µM	?
CCOC(=O)c1c(NC(=O)/C=C/c2ccc3c(c2)OCO3)sc(C)c1C	-	-
N[C@@H](CC1=CS(=O)(=O)c2ccc(Cl)cc21)C(=O)O	-	-
CC(=O)Nc1ccc(C)cc1-c1nc2ccccc2n(CC(=O)Nc2cc(Cl)ccc2C)c1=O	-	-
O=C(CCN1C(=O)c2ccccc2C1=O)Nc1ccc(-c2nc3ccccc3s2)cc1	25µM	-
COc1ccc2c(c1)c1nnc(SCC(=O)N3CCCCC3C)nc1n2C (stereo not given)	-	14µM
CCc1ccc(NC(=O)Cn2c(=O)n(Cc3nc(-c4ccccc4)no3)c(=O)c3cc4c(cc32)OCO4)cc1	16µM	-
SMILES	Cruzain noTriton	Cruzain inh Det
CCOC(=O)c1c(NC(=O)c2cc(-c3cccc(Cl)c3)on2)sc(C(C)=O)c1C	-	-
O=C(Nc1noc2ccccc12)c1cccc(Cl)c1Cl	25µM	-
CCOc1ccc(NC(=O)C(=O)NCCc2ccccc2)cc1	-	-
Clc1ccc(CNc2ncnc3onc(-c4ccc(Cl)cc4)c23)cc1	-	-
COc1ccccc1CNC(=O)CCC1N=C2c3ccccc3N=C(SCc3ccc(C)cc3)N2C1=O (stereo not given)	-	-
C=CCCC	-	-
CC(C)(C)C(=O)c1sc2nc(-c3cccs3)cc(C(F)(F)F)c2c1N	-	-
CCC1CCc2c(sc(NC(=O)CSc3nc(-c4ccco4)cc(C(F)(F)F)n3)c2C#N)C1 (stereo not given)	1.26µM	-
Cc1ccc(OCCn2nnc3sc4c(c3c2=O)CCC(C(C)(C)C)C4)cc1 (stereo not given)	-	-
COc1cccc(C(=O)NCC(=O)N/N=C/c2cccc(OC(=O)c3ccc([N+](=O)[O-])cc3)c2)c1	?	-
O=C(Cc1ccsc1)NCC(c1ccco1)N1CCCCC1 (stereo not given)	-	-
COc1cccc(-n2c(SCc3cc(=O)oc4cc(O)c(O)cc34)nc3ccccc3c2=O)c1	25.1µM	-
O=S(=O)(Nc1nc2ccccc2nc1Nc1ccc2c(c1)OCCO2)c1cccs1	25µM	-
CC(=O)O[C@@H]1CC2C(C)(C)C(=O)C=C[C@]2(C)C2CC[C@]3(C)C(=CC[C@H]3C3CO[C@@H](C(C)(C)O)[C@H](O)C3)[C@@]21C (stereo not given in full)	-	-
CCC(=O)N[C@@H]1CCc2cccc(OC)c2C1	-	-
CC(C)C(NC(=O)c1ccco1)C(=O)NCC(c1ccco1)N1CCCCC1 (stereo not given)	?	14µM
Nc1ccc(Nc2ccccc2N)cc1	25µM	-
CCn1c(=O)c2sccc2n2c(CCCC(=O)N3CCN(c4cc(C)ccc4C)CC3)nnc12	-	-
COc1ccc([N+](=O)[O-])cc1C1NN=C(c2ccccc2O)S1 (stereo not given)	20µM	-

Assay outcomes: PubChem BioAssay, National Center for Advancing Translational Sciences (NCATS)
